Hedgehog inh: Hedgehog pathway signaling inhibitors, primary screen, luminescence, Shh-LIGHT2 cells, Gli-luciferase; Shh-LIGHT2 Gli-luciferase reporter, 30 h; inhibition, % (concentration not given with the values); 22,000 tested, 2.1% active; AID 2313, 2010;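 active means mean inhibition across valid replicates above about 65%, limit read from the data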;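 further: pathway switched on by Shh-conditioned medium diluted 1 in 25 in low serum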
MITF inhib: inhibitors of MITF, primary screen, MITF inhibitor project, cell-based, luminescence. TRPM1 promoter luciferase, 24 h. inhibition, % (concentration not given with the values). 37,000 tested, 0.28% active; in the data active means inhibition above about 85%;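 further: human melanocyte line stably carrying TRPM1 promoter luciferase reporter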
Starred values were filed as active, the others as inactive; nt = no result given. The sample as a whole holds a higher share of hits than the screen did.

SMILES	Hedgehog inh	MITF inhib
C[C@H]1CN([C@@H](C)CO)C(=O)Cc2cc(NC(=O)Nc3ccc(C(F)(F)F)cc3)ccc2O[C@H]1CN(C)Cc1ccc(Cl)c(Cl)c1	9.1	92.7*
COc1cc([C@@H]2c3cc4c(cc3[C@H](O)[C@H]3COC(=O)[C@@H]23)OCO4)cc(OC)c1OC	75.1*	37.0
COc1cc([C@@H]2c3cc4c(cc3[C@@H](O[C@@H]3O[C@@H]5CO[C@@H](C)O[C@H]5[C@H](O)[C@H]3O)[C@H]3COC(=O)[C@H]23)OCO4)cc(OC)c1O	-11.1	37.6
COc1ccc(-c2cc3ccccc3oc2=O)cc1NC(=O)COc1ccc(C(C)(C)C)cc1	nt	-5.3
C[C@@H]1CN([C@H](C)CO)C(=O)c2cc(NC(=O)Nc3ccc(F)cc3)ccc2O[C@H]1CN(C)Cc1ccc(Cl)c(Cl)c1	-39.5	5.1
CCCCC/C=C\C/C=C\C/C=C\C/C=C\CCCCCC(=O)O	-10.0	-6.1
C[C@@H]1CN([C@@H](C)CO)C(=O)c2cccc(NC(=O)Nc3ccccc3)c2O[C@H]1CN(C)Cc1ccc(C(F)(F)F)cc1	73.7*	39.6
CC(C)(C)C1CC=C2[C@H](C1)[C@@H](c1ccsc1)C(C#N)=C(N)C2(C#N)C#N (stereo partly drawn)	1.1	5.2
CSc1ccc(/C=N/n2nnnc2Nc2ccccc2)cc1	43.5	4.4
COc1ccc(CC(=O)Nc2ccc(O)cc2C(=O)O)cc1OC	nt	-28.1
C[C@@H]1CN([C@H](C)CO)C(=O)Cc2cc(NC(=O)Nc3ccc(C(F)(F)F)cc3)ccc2O[C@H]1CN(C)Cc1ccc(Cl)c(Cl)c1	-14.8	-1.2
COc1cc2c(c(OC)c1OC)C[C@H]1COC(=O)[C@@H]1Cc1c-2cc(OC)c(OC)c1OC	67.2*	nt
CCCCCCCC/C=C\CCCCCCCc1cccc(O)c1C(=O)O	66.0*	10.5
CCCCC/C=C\C/C=C\C/C=C\C/C=C\CCCC(=O)O	-35.6	-1.5
COc1cc2c(c(O)c1OC)C(=O)CC(c1ccc(O)cc1)O2 (stereo not drawn)	33.0	-19.2
CCCCCCCCCC/C=C\CCCCCCCc1cccc(O)c1C(=O)O	103.1*	80.7
C[C@H]1CN([C@@H](C)CO)C(=O)c2cc(NC(=O)Nc3ccc(C(F)(F)F)cc3)ccc2O[C@@H]1CN(C)Cc1ccc(C(F)(F)F)cc1	nt	94.6*
CC1(C)C=Cc2c(c3occc3c3oc(-c4ccccc4)cc(=O)c23)O1	-7.7	-8.4
Cc1n[nH]c(=S)n(/N=C/C=C/c2ccccc2)c1=O	16.2	-21.3
COC(=O)c1c(NC(=S)Nc2ccc(S(=O)(=O)NC34CC5CC(CC(C5)C3)C4)cc2)sc(C(=O)N(C)C)c1C	nt	-13.7
CC(=O)N1CCN(c2ccc(OCC3CO[C@](Cn4ccnc4)(c4ccc(Cl)cc4Cl)O3)cc2)CC1 (stereo partly drawn)	106.9*	58.4
CC(C)NC(=O)Nc1ccc2c(c1)CC(=O)N([C@H](C)CO)C[C@H](C)[C@H](CN(C)C(=O)Nc1ccc(F)cc1)O2	77.2*	-12.1
S=c1nc(-c2ccccc2)n(-c2ccc(Br)cc2)c2c1CCCC2	nt	3.4
Cc1ccc(S(=O)(=O)Nc2ccc3c(c2)CC(=O)N([C@H](C)CO)C[C@@H](C)[C@@H](CN(C)Cc2ccc(C(F)(F)F)cc2)O3)cc1	14.4	-1.0
Cc1ccc2cc3c(nc2c1)N(c1ccc(C(=O)NCc2ccco2)cc1)CC3	34.8	-25.2
SMILES	Hedgehog inh	MITF inhib
N=c1oc2ccc3ccccc3c2cc1C(=O)Nc1ccccc1	4.0	10.6
COc1cc([C@@H]2c3cc4c(cc3[C@H](O)[C@H]3COC(=O)[C@H]23)OCO4)cc(OC)c1OC	91.1*	60.9
COC(=O)c1ccc([C@H]2C(C#N)=C(N)C(C#N)(C#N)C3=CCC(C(C)(C)C)C[C@@H]32)cc1 (stereo partly drawn)	83.7*	80.4
FC(F)(F)C1=Nc2ccccc2N(c2ccc(Cl)c(Cl)c2)C1	-10.4	7.0
Cc1ccc(C)c(NC(=O)CSc2n[nH]c(-c3ccccc3)n2)c1	nt	23.0
C[C@H](CO)N1C[C@H](C)[C@H](CN(C)Cc2ccc(C(F)(F)F)cc2)Oc2ccc(NC(=O)Nc3ccc(C(F)(F)F)cc3)cc2C1=O	nt	23.7
COc1cc2c(c(OC)c1OC)-c1cc3c(cc1C[C@H]1C(=O)OC[C@@H]1C2)OCO3	9.9	-8.0
CC(C)N1CCN(c2ccc(OC[C@H]3CO[C@](Cn4cncn4)(c4ccc(Cl)cc4Cl)O3)cc2)CC1	45.1	-5.7
CC1(C)CC(=O)C(C=NCc2ccc(F)cc2)=C(O)C1	-13.8	-3.2
C[C@H]1CN([C@@H](C)CO)C(=O)c2cccc(NC(=O)Nc3ccccc3)c2O[C@@H]1CN(C)Cc1ccc(C(F)(F)F)cc1	4.9	41.3
CN(C1CCCCC1)S(=O)(=O)c1ccc(N)cc1	-20.3	-5.3
Cc1ccc(S(=O)(=O)Nc2ccc3c(c2)CC(=O)N([C@@H](C)CO)C[C@H](C)[C@@H](CN(C)Cc2ccc(C(F)(F)F)cc2)O3)cc1	68.7*	22.8

Screening data (PubChem BioAssay)
